Results published in PubChem BioAssay AID504332 (National Center for Advancing Translational Sciences (NCATS), 2011).
Several values for one entry are separate records, joined by “and”; a condition that tells them apart may be missing. Identical values can stand only once. The campaign covered roughly 350,000 compounds. About 31,000 (8.9%) were called active. Where a call stands in place of a potency, no number is given. About 15% were inconclusive and are not listed. Calls follow the shape of the dose curve; as a rule, active = well fitted inhibition curve with a large enough effect; inconclusive = small, poorly fitted or top-dose-only effect; inactive = no such curve, though single readings can be large or run the other way. Many of the other results were omitted from the sample, so actives are more common in it than they were. Where a structure was tested more than once in an assay, its records may differ in their call.

These molecules were tested against Histone-lysine N-methyltransferase EHMT2 (Homo sapiens) (UniProt Q96KQ7) (assay: qHTS Assay for Inhibitors of Histone Lysine Methyltransferase G9a). Conditions: G9a H3K9 monomethylation, AlphaScreen, 2 h; series mostly up to 102 µM.
Sequence of Histone-lysine N-methyltransferase EHMT2 (Homo sapiens) (Q96KQ7 913-1193 limits assumed): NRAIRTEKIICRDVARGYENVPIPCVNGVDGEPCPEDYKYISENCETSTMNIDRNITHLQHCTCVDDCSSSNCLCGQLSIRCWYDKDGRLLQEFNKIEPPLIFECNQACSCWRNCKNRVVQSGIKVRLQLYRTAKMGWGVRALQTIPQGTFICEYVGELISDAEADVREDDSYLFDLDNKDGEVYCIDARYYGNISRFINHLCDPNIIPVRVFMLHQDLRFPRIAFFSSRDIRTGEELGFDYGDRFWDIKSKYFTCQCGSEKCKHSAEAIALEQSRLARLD
Procedure, shortened: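 Quantitative HTS format: methyltransferase activity on a biotin-tagged H3K9 peptide is measured by AlphaScreen, using a rabbit anti-monomethyl-H3K9 antibody with streptavidin donor and anti-IgG acceptor beads. Final levels are 20 nM enzyme, 500 nM peptide, 20 uM SAM; 2 h RT.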
Also: nearly all actives have a fitted effect of over 75% in size.
Potency is read from the fitted curve at half-maximal effect.

Row | SMILES | activity, negative = inhibition | Potency
1 | O=C(NCC(c1cccnc1)N1CCN(c2ccccc2)CC1)Oc1ccccc1 (configuration not stated) | inactive | –
2 | O=c1c2ccccc2nc(-c2ccco2)n1-c1ccc(Br)cn1 | 11% [at 59 µM] (inactive) | –
3 | CCCCCCN=C(CC)c1c(O)n(CCCC)c(=O)[nH]c1=O | -24.6% [at 12.7 µM] (inactive) | –
4 | COC(=O)C1=C(c2ccccc2OCc2ccccc2)C[C@@H]2CC[C@H]1N2C(=O)NCc1ccc(OC)cc1 | -7.46% [at 2.33 µM] (inactive) | –
5 | CN(C)C(=O)Oc1ccc(NC(=O)N2CCOCC2)cc1 | inactive | –
6 | CC(=O)c1ccc(-c2ccc(Cn3c(C)nc4cc(N)c(C)nc43)cc2)cc1 | – | 15.8 µM (active)
7 | O=C(NC(c1ccc(Cl)cc1)P(=O)(Oc1ccccc1)Oc1ccccc1)OCc1ccccc1 (configuration not stated) | inactive | –
8 | COC(=O)COc1cc(C)cc2oc(=O)c3c(c12)CCCC3 | inactive | –
9 | Cc1cccc(-n2c(C)nc3cc(C(=O)N4CCC5(CC4)OCCO5)ccc32)c1 | inactive | –
10 | CC[N+](CC)(CC)CCCCCCCCCC[N+](CC)(CC)CC | inactive | –
11 | O=C(Cc1ccccc1)N1CCN(C2CCCCCC2)CC1 | – | 31.6 µM (active)
12 | Cc1ccc(-n2c(-c3ccc([N+](=O)[O-])cc3)nc3ccccc3c2=O)cc1 | 7.18% [at 59 µM] (inactive) | –
13 | CC(Cc1ccccc1)NC=O (configuration not stated) | 2.33% [at 12.7 µM] (inactive) | –
14 | c1ccc2sc(C3CCCNC3)nc2c1 (configuration not stated) | – | 44.7 µM (active)
15 | CC(=O)N1CN2CN(C(C)=O)CC(C(=O)c3ccc(Br)cc3)(C2)C1 | inactive | –
16 | CCC(=O)CC(c1ccc([N+](=O)[O-])cc1)c1c(O)c2ccccc2oc1=O (configuration not stated) | inactive | –
17 | CCCCCn1c(=O)c(C(=O)NCc2ccccn2)c(O)c2ccccc21 | inactive | –
18 | O=c1[nH]c(=O)n(-c2ccccc2)c(O)c1C=NC12CN3CN(CN(C3)C1)C2 | inactive | –

Row | SMILES | activity, negative = inhibition | Potency
19 | Cc1ccc2c(c1)C1CN(C)CCC1N2C(=O)Cn1nnc(-c2ccccc2F)n1 (configuration not stated) | inactive | –
20 | COc1ccc(C2N3CC(C)(C)CN23)cc1 (configuration not stated) | inactive | –
21 | N#Cc1ccc(Cn2cc(C(=O)c3ccco3)c3ccccc32)cc1 | inactive | –
22 | COc1cc(C(=S)N2CCOCC2)ccc1O | -4.38% [at 12.7 µM] (inactive) | 20 µM (active)
23 | CN[C@@H]1C[C@H]2O[C@@](C)([C@@H]1OC)n1c3ccccc3c3c4c(c5c6ccccc6n2c5c31)C(=O)NC4 | inactive | –
24 | CCCC(C)n1[nH]c(=O)c2c1NC(=O)CSC2c1ccc(OC)c(OC)c1 (configuration not stated) | inactive | –
25 | COc1ccc(S(=O)(=O)NCc2ccc(C(=O)N3CCC4(CC3)OCCO4)cc2)cc1 | inactive | –
26 | O=C1/C(=C\c2ccc3c(c2)OCO3)N2CCC1CC2 | inactive | –
27 | CCCOC(=O)C1C2c3ccccc3C(c3ccccc32)C1C(=O)O (configuration not stated) | inactive | –
28 | CC[C@H]1CN2CCc3cc(OC)c(OC)cc3[C@@H]2C[C@@H]1C[C@H]1NCCc2cc(OC)c(OC)cc21 | inactive | –
29 | COC(=O)C1=C(c2ccc(C(C)=O)cc2)C[C@@H]2CC[C@H]1N2C(=O)NCCNC(C)=O | 23.2% [at 2.33 µM] (inactive) | –
30 | COc1ccc(C(=O)C2CN(C)CC2C(=O)c2ccc(OC)cc2)cc1 (configuration not stated) | inactive | –
31 | C=CCN1C(=O)C2(C(C(=O)OCC)=C(N)Oc3c2c(=O)oc2ccccc32)c2ccccc21 (configuration not stated) | inactive | –
32 | Cc1cccc(-n2c(O)c(/C=N/N3CCOCC3)c(=O)[nH]c2=S)c1 | – | 22.4 µM (active)
33 | C=CCN1CCC23c4c5ccc(O)c4O[C@H]2C(=O)CC[C@@]3(O)C1C5 (some centres not stated) | – | inactive and 31.6 µM (active)
34 | Cc1cc(=O)oc2c(C)c(OCC(=O)N3CCN(Cc4ccc5c(c4)OCO5)CC3)ccc12 | inactive | –
35 | CN(C)P(=S)(Nc1ccccc1)C(Cl)(Cl)Cl (configuration not stated) | inactive | –
36 | CC(=O)NBr | inactive | –
